The list is not random: actives were taken first. Their share in the collection is about 2.9%.
pPAFAH FP inh: inhibitors of human plasma PAF acetylhydrolase (pPAFAH). Q13093. recombinant pPAFAH, FP-rhodamine probe fluorescence polarization. inhibition, % at 3.39 µM. 330,000 tested, 1.5% active. AID 463082;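 active = inhibition above the mean inhibition across the screen plus 3 SD, cut at about 25% in these data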;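 note: inhibitors block binding of the rhodamine activity-based probe so polarization drops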
PAFAH1B3 FP inh: inhibitors of human PAFAH1B3; Q15102; recombinant PAFAH1B3, FP-rhodamine probe, fluorescence polarization; inhibition, % at 3.39 µM; 340,000 tested, 0.28% active; AID 492972;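 active = inhibition above the screen-wide average of all tested compounds plus 3 SD, cut at about 25% in these data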
Target sequence (Q15102 whole entry, looked up): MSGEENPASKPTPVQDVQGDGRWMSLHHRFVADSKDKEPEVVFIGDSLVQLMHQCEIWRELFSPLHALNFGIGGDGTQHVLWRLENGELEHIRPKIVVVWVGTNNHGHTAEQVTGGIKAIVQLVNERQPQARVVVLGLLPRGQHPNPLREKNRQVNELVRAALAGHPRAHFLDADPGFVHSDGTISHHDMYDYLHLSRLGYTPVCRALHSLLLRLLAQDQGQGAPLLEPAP
ZTA counter: counter-screen for EBNA-1 inhibitors: inhibitors of Epstein-Barr virus ZTA | P03206 | ZTA-DNA binding, fluorescence polarization | inhibition, % at 11 µM | 320,000 tested, 0.15% active | AID 2234; in the data active = inhibition above about 33%
Target sequence (P03206 whole entry, looked up): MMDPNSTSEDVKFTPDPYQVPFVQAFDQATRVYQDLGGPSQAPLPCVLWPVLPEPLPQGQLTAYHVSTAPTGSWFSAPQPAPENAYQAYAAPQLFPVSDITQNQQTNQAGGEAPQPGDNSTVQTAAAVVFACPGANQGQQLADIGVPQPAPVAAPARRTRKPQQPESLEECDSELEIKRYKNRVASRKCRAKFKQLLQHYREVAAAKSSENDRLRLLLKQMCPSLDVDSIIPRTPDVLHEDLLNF
EBNA-1 inhibitor: blocks EBNA-1 binding to DNA; EBNA-1 DNA binding, fluorescence polarization; inhibition, % at 14.8 µM; 300,000 tested, 0.34% active; AID 1950; in the data active = inhibition above about 28%
PAFAH1B2 inh: inhibitors of human PAFAH1B2 | AID 492953 | recombinant PAFAH1B2, FP-rhodamine activity probe, fluorescence polarization | inhibition, % at 3.39 µM | P68402 | 340,000 tested, 1.2% active;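 active = inhibition above the mean of all tested compounds plus 3 SD, cut at about 24% in these data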
Target sequence (P68402 whole entry, looked up): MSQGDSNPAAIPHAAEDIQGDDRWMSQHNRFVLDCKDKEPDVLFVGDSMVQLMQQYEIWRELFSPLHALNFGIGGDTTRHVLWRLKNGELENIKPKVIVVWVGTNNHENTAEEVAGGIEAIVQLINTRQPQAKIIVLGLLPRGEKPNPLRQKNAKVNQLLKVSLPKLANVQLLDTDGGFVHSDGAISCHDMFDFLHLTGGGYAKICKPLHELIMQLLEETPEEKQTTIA
PAFAH2 inh: inhibitors of human PAFAH2; Q99487; recombinant PAFAH2, FP-rhodamine activity probe, fluorescence polarization; inhibition, % at 3.39 µM; 340,000 tested, 0.99% active; AID 492956;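 active = inhibition above the mean over all tested compounds plus 3 SD, cut at about 30% in these data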;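 note: inhibitors block probe labeling of enzyme so polarization drops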
PAFAH1B3 conf FP: PAFAH1B3 (human) inhibition, confirmed | shares compounds with PAFAH1B3 FP inh | recombinant PAFAH1B3, FP-Rh activity-based probe, fluorescence polarization | inhibition, % at 3.39 µM | 390 tested, 30% active;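 active = average inhibition over triplicate runs above the hit cutoff set in the earlier primary screen, cut at about 25% in these data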
Each line names hits and unclear results; the compound was inactive in the other large screens (follow-up assays come after a bar, where shown).

COc1ccccc1C1(O)CCN(CC(=O)Nc2nc(-c3ccccc3)cs2)CC1	none
COc1ccc(NC(=O)CSCC(=O)N(C)Cc2ccc3c(c2)OCCO3)cc1	none (no result: EBNA-1 inhibitor)
O=C1CCCCc2sc(Br)c([N+](=O)[O-])c2N1	none
O=C(COC(=O)c1cncc(Br)c1)NCc1ccccc1Cl	none
Cn1c(CNC(=O)CNC(=O)Cc2ccccc2)cc(=O)n(C)c1=O	none
CC(=O)c1ccc(NC(=O)Cn2c3ccccc3c3nc(=O)cc(C)n32)cc1	none
Cc1cccc(C2Nc3cccc4cccc(c34)N2)c1	PAFAH1B3 FP inh 31 | PAFAH1B3 conf FP inactive
Clc1cccc2sc(N3CCOCC3)nc12	PAFAH1B3 FP inh 30 | PAFAH1B3 conf FP inactive
CCN(CC)c1ccc(NC(=O)c2ccccc2OCC(=O)OC)cc1	none
O=C(CCCN1C(=O)S/C(=C/C=C/c2ccccc2)C1=O)Nc1ccc(C(=O)O)cc1	none
CC(C)NCC(O)(c1ccc(Cl)cc1)c1ccc(Cl)cc1	PAFAH1B3 FP inh 29 | PAFAH1B3 conf FP inactive
COCC(=O)OC1CCn2c1nc1c2C(=O)C(C)=C(NC(C)=O)C1=O (centres undefined)	PAFAH1B3 FP inh 69 (no result: pPAFAH FP inh, ZTA counter, EBNA-1 inhibitor) | PAFAH1B3 conf FP 55
COC(=O)COc1c(/C=C\c2nc(O)c([N+](=O)[O-])c(=O)[nH]2)cccc1OC	none
C=CCNc1nc(S(=O)Cc2ccc(C)cc2)nc2c1CCCC2 (centres undefined)	none
c1cc2c3c(cccc3c1)NC(c1ccc3c(c1)OCO3)N2	PAFAH1B3 FP inh 28 | PAFAH1B3 conf FP inactive
CCN(c1ccccc1)c1cc2ccccc2c(=O)[nH]1	PAFAH1B3 FP inh 26 | PAFAH1B3 conf FP inactive
Cc1cc(S(=O)(=O)NCc2ccc(N3CCN(C)CC3)cc2)c(C)s1	none (no result: PAFAH1B3 FP inh, PAFAH1B2 inh, PAFAH2 inh)
CC(C)Oc1cc(N)c(Cl)cc1Cl	none
N#CC(C#N)=C1C=C2C=C(N3CCOCC3)CCC2CC1 (centres undefined)	PAFAH1B3 FP inh 34 (no result: pPAFAH FP inh, ZTA counter, EBNA-1 inhibitor) | PAFAH1B3 conf FP inactive
NNC(=O)/C(=N/Nc1ccccc1)S(=O)(=O)c1ccc(Cl)cc1	PAFAH1B3 FP inh 40 | PAFAH1B3 conf FP 37
COc1cc(Cl)c(NC2=CC(=O)C(=O)c3ccccc32)c(OC)c1	PAFAH1B3 FP inh 35 (no result: EBNA-1 inhibitor) | PAFAH1B3 conf FP 29
Cc1nc2ccccn2c1C(=O)OCC#N	none
CCCC[n+]1ccn(C2=C([O-])c3ccccc3C(=O)/C2=N\S(=O)(=O)c2ccccc2)c1	PAFAH1B3 FP inh 36 | PAFAH1B3 conf FP 26
CC(C)CCNC(=O)CN(Cc1ccccc1)C(=O)CCC(=O)Nc1ccccn1	none
O=[N+]([O-])c1ccc(N/N=C/c2ccccc2O)cc1	PAFAH1B3 FP inh 26 | PAFAH1B3 conf FP inactive
COc1ccc2c(c1)CC=C1C2CCC2(C)C(=O)C(=NO)CC12 (centres undefined)	PAFAH1B3 FP inh 33 (no result: pPAFAH FP inh, ZTA counter, EBNA-1 inhibitor) | PAFAH1B3 conf FP 29
N#Cc1c(NC(=O)c2ccc(Br)o2)n(-c2ccccc2)c2nc3ccccc3nc12	PAFAH1B3 FP inh 65 | PAFAH1B3 conf FP 48
COc1cc2c(cc1OC)CN(CCC(=O)c1ccc(Br)cc1)CC2	PAFAH1B3 FP inh 33 | PAFAH1B3 conf FP 28
CCN(CC)c1ccc(/C=N/NC(=O)Cc2nnc(NC(=O)Nc3ccccc3)s2)cc1	PAFAH1B3 FP inh 35 | PAFAH1B3 conf FP 26
CC1(C)C=C2C(=NN(c3ccccc3)C(N)=C2C#N)CO1	PAFAH1B3 FP inh 44 | PAFAH1B3 conf FP 51
CCC(=O)Oc1ccc(C/C(=N\O)c2ccc(O)cc2O)o1	PAFAH1B3 FP inh 27 | PAFAH1B3 conf FP 38
CCOC(=O)C1C(=O)C(=O)N(C2CCCCC2)C1C(=O)OCC (centres undefined)	none (no result: pPAFAH FP inh, ZTA counter, EBNA-1 inhibitor)
COCCCNCC(O)COc1ccccc1F (centres undefined)	none
CCOc1ccc(C(C)=O)cc1NC(=O)/C=C\C(=O)O	none
C=CC(=O)Nc1ccc(Br)cc1	PAFAH1B3 FP inh 63 | PAFAH1B3 conf FP 57
O=C(Nc1ccc(-c2csc(Nc3ccccc3)n2)cc1)c1cccc(C(F)(F)F)c1	none
O=C(O)c1ccc(N2CCCS2(=O)=O)cc1	none
Cc1ccc(NC2=CC(=O)C(=O)c3ccccc32)c(C)c1	PAFAH1B3 FP inh 40 (no result: EBNA-1 inhibitor) | PAFAH1B3 conf FP inactive
CCC(C)n1c(NC(=O)c2ccccc2)c(C#N)c2nc3ccccc3nc21 (centres undefined)	PAFAH1B3 FP inh 35 | PAFAH1B3 conf FP inactive
COc1ccccc1OCC(=O)NNC(=O)c1cccs1	none
N#Cc1c(N)nc2c(c1N)CC(=O)N2c1ccccc1-c1ccccc1	none
CCC(=O)NC(c1ccco1)c1cc(Cl)c2ccccc2c1O (centres undefined)	none (no result: EBNA-1 inhibitor)
C/C(=N\NC(=O)c1cc(-c2cccc([N+](=O)[O-])c2)n[nH]1)c1ccccc1O	PAFAH1B3 FP inh 26 | PAFAH1B3 conf FP inactive
CNC1=C(N(C(C)=O)c2ccc(Br)cc2)C(=O)c2ccccc2C1=O	PAFAH1B3 FP inh 38 | PAFAH1B3 conf FP inactive
CC(C)(C)c1ccc(NC(=O)COC(=O)c2ccc([N+](=O)[O-])s2)cc1	PAFAH1B3 FP inh 38 | PAFAH1B3 conf FP inactive
CC(=O)Oc1cccc(N2C(=O)c3cccc4c([N+](=O)[O-])ccc(c34)C2=O)c1	PAFAH1B3 FP inh 28 | PAFAH1B3 conf FP 40
CC(Sc1nnc(-c2ccncc2)n1C)C(=O)Nc1nccs1 (centres undefined)	none
COCc1nnc(NC(C)=O)s1	none
O=C(COC(=O)c1ccc([N+](=O)[O-])s1)NC(c1ccccc1)c1ccccc1	PAFAH1B3 FP inh 42 | PAFAH1B3 conf FP inactive
O=C1C=C(Nc2ccc(F)cc2)c2ccccc2C1=O	PAFAH1B3 FP inh 34 (no result: EBNA-1 inhibitor) | PAFAH1B3 conf FP inactive
CCOc1ccc(NC2=CC(=O)C(=O)c3ccccc32)cc1	PAFAH1B3 FP inh 49 (no result: pPAFAH FP inh, ZTA counter, EBNA-1 inhibitor) | PAFAH1B3 conf FP 31
CC(=O)c1c(C)[nH]c(C(=O)Nc2ccc(Cl)c(S(=O)(=O)N3CCOCC3)c2)c1C	PAFAH1B3 FP inh 28 | PAFAH1B3 conf FP inactive
Cc1ccc2c(c1)-n1c(nc3cc(Cl)ccc3c1=O)C(CC(C)C)NC2=O (centres undefined)	none (no result: PAFAH1B3 FP inh, ZTA counter, EBNA-1 inhibitor, PAFAH1B2 inh, PAFAH2 inh)
O=C(CN(Cc1ccco1)C(=O)CNS(=O)(=O)c1ccc(F)cc1)NCc1ccc(F)cc1	none
COCCCNC(=S)N1CCCN(c2nc3cc(C)c(C)cc3cc2C#N)CC1	PAFAH1B3 FP inh 26 | PAFAH1B3 conf FP inactive
O=C1C=C(Nc2cccnc2)c2ccccc2C1=O	PAFAH1B3 FP inh 53 (no result: pPAFAH FP inh, ZTA counter, EBNA-1 inhibitor) | PAFAH1B3 conf FP 27
O=C1c2ccccc2C(=O)c2c(O)c(O)cc(O)c21	pPAFAH FP inh 47, PAFAH1B3 FP inh 40 (no result: ZTA counter, EBNA-1 inhibitor) | PAFAH1B3 conf FP 29
O=C(CNS(=O)(=O)c1ccccc1)NCC(=O)OCc1ccc(C(=O)c2ccccc2)cc1	none
CO[C@H]1/C=C/O[C@@]2(C)Oc3c(C)c(O)c4c(O)c(c(C=NN5CCN(C)CC5)c(O)c4c3C2=O)NC(=O)/C(C)=C\C=C\[C@H](C)[C@H](O)[C@@H](C)[C@@H](O)[C@@H](C)[C@H](OC(C)=O)[C@@H]1C	none

Screens: PubChem BioAssay, The Scripps Research Institute Molecular Screening Center
